# From ChEMBL document CHEMBL1961873, “Compounds: GSK PKIS; Assays: Nanosyn kinase panel” (2012)
# How the values were obtained:
# [1] = system: Epidermal growth factor receptor (Homo sapiens), P00533 [T790M]; conditions: at 1 µM
# [2] = system: Epidermal growth factor receptor (Homo sapiens), P00533 [L858R,T790M]; conditions: at 0.1 µM
# [3] = system: Epidermal growth factor receptor (Homo sapiens), P00533 [L858R,T790M]; conditions: at 1 µM
# [4] = biological target: Ephrin type-A receptor 2 (Homo sapiens) (UniProt P29317); conditions: at 0.1 µM
# [5] = biological target: Ephrin type-A receptor 2 (Homo sapiens) (UniProt P29317); conditions: at 1 µM
# [6] = biological target: T1, Ephrin type-A receptor 3 (Homo sapiens) (UniProt P29320); conditions: at 0.1 µM
# T1 sequence (whole entry): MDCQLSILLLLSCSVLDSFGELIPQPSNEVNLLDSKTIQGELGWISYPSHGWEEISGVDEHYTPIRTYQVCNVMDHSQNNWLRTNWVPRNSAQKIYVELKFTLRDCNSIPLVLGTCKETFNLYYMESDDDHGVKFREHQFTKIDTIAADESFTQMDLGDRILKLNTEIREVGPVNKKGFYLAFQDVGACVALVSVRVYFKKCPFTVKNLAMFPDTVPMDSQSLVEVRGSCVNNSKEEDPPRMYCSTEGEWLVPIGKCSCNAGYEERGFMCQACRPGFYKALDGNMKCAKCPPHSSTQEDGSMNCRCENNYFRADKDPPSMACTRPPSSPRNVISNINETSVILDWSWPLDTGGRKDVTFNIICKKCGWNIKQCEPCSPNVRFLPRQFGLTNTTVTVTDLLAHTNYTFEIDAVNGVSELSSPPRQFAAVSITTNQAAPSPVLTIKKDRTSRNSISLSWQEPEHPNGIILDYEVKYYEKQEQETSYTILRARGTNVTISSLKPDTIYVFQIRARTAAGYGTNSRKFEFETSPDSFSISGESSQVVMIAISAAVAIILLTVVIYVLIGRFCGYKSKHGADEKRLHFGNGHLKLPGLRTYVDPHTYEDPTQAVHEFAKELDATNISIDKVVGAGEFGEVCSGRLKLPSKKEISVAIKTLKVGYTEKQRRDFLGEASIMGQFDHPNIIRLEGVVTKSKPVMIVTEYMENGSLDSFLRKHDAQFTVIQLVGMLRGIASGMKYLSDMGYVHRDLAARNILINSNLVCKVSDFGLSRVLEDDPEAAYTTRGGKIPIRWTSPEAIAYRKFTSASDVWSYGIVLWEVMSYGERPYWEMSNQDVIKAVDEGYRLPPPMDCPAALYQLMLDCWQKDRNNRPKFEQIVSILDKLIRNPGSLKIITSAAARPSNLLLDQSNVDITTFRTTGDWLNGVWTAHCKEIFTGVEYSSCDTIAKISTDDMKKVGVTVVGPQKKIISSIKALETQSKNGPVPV
# [7] = biological target: T1, Ephrin type-A receptor 3 (Homo sapiens); conditions: at 1 µM
# [8] = biological target: Ephrin type-A receptor 4 (Homo sapiens) (UniProt P54764); conditions: at 0.1 µM
# [9] = biological target: Ephrin type-A receptor 4 (Homo sapiens) (UniProt P54764); conditions: at 1 µM
# [10] = biological target: T2, Ephrin type-B receptor 2 (Homo sapiens) (UniProt P29323); conditions: at 0.1 µM;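 also: reported as mean inhibition of EPHB2, from the GSK PKIS dataset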
# T2 sequence (whole entry): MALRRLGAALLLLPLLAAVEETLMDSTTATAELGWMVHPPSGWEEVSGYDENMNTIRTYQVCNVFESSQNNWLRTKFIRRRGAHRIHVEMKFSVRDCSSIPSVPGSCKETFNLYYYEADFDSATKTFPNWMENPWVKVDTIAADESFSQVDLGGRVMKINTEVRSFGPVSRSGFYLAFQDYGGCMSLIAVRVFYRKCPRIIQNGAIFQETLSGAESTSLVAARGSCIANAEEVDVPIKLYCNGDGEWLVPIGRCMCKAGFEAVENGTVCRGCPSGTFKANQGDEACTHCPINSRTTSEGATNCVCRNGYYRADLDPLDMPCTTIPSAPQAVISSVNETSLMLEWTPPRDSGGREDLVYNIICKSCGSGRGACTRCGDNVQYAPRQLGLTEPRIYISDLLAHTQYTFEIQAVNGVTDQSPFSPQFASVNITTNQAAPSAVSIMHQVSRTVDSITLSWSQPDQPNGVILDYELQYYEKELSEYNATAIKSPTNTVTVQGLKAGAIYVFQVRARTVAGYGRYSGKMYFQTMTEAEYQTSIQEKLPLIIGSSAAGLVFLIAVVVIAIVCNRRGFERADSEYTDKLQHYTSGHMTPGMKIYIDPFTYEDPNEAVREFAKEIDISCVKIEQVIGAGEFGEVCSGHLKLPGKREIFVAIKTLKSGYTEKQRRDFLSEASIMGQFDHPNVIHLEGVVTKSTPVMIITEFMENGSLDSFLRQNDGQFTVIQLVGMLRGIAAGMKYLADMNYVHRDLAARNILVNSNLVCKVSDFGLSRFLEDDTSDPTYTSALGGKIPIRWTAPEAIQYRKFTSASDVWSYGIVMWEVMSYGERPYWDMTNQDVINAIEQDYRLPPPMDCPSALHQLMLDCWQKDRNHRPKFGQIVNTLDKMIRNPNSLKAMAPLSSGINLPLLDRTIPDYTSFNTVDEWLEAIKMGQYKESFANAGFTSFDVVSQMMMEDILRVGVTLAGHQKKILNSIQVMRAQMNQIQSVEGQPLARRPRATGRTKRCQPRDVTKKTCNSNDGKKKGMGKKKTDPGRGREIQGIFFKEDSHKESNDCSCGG
# Chain of Epidermal growth factor receptor (Homo sapiens), P00533 [T790M] (P00533 whole entry T790M): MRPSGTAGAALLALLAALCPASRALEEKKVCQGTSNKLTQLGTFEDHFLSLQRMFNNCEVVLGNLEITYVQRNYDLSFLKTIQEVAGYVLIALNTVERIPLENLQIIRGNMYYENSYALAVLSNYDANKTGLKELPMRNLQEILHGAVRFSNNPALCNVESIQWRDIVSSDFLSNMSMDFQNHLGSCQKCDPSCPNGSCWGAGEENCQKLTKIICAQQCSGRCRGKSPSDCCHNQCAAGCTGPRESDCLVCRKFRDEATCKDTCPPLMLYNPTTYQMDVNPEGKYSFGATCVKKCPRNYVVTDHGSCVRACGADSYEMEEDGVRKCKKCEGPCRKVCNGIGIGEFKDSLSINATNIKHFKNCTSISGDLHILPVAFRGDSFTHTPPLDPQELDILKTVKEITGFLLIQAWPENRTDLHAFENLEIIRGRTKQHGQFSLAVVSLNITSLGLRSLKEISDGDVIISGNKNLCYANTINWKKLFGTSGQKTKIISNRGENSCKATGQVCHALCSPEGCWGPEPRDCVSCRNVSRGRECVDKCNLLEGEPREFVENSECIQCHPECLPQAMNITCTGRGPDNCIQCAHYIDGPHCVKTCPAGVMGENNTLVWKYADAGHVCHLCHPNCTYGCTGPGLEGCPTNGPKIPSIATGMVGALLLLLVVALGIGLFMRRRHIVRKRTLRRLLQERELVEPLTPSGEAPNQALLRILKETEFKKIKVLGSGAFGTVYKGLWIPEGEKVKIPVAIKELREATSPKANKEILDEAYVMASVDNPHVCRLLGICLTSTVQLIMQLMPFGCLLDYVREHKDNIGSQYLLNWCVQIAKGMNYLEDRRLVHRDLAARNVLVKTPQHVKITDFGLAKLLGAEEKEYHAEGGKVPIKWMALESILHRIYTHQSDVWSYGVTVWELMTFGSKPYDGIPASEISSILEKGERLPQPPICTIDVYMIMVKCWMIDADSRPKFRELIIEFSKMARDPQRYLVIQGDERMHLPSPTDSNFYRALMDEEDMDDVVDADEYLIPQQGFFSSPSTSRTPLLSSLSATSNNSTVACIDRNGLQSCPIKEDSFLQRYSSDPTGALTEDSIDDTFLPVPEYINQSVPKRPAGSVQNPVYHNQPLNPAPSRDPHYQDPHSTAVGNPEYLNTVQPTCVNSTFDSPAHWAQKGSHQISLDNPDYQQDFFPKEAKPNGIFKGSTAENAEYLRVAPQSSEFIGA
# Chain of Epidermal growth factor receptor (Homo sapiens), P00533 [L858R,T790M] (P00533 whole entry T790M/L858R, looked up): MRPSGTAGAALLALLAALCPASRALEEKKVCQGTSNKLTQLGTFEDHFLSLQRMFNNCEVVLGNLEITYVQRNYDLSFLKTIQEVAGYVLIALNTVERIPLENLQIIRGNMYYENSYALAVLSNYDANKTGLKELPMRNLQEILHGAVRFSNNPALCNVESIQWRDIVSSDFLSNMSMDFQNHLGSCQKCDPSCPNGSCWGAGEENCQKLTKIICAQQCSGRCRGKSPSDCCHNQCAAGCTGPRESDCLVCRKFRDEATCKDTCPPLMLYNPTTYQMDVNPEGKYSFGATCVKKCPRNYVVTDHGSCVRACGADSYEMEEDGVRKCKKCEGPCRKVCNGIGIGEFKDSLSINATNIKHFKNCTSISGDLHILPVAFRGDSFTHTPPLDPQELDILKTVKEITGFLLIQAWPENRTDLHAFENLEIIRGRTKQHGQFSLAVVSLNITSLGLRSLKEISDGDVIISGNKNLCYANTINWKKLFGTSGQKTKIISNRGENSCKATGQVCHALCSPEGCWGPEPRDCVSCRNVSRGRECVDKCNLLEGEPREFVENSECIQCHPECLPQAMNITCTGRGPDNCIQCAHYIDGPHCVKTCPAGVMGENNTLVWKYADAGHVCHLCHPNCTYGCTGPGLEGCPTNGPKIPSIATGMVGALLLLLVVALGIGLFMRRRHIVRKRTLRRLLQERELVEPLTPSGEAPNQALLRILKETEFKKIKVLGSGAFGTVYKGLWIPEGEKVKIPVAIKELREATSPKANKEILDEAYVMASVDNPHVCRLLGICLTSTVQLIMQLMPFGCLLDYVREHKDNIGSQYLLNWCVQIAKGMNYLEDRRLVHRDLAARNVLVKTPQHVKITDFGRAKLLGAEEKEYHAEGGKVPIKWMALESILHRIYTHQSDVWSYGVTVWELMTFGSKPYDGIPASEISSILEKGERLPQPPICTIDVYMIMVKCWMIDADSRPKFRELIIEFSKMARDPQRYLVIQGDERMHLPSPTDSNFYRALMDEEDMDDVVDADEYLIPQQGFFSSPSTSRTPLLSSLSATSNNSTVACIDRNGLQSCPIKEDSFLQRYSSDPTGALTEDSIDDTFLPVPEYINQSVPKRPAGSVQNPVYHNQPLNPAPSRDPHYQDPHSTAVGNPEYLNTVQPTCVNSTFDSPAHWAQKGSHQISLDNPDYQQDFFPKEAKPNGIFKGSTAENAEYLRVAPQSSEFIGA
# Chain of Ephrin type-A receptor 2 (Homo sapiens) (P29317 whole entry): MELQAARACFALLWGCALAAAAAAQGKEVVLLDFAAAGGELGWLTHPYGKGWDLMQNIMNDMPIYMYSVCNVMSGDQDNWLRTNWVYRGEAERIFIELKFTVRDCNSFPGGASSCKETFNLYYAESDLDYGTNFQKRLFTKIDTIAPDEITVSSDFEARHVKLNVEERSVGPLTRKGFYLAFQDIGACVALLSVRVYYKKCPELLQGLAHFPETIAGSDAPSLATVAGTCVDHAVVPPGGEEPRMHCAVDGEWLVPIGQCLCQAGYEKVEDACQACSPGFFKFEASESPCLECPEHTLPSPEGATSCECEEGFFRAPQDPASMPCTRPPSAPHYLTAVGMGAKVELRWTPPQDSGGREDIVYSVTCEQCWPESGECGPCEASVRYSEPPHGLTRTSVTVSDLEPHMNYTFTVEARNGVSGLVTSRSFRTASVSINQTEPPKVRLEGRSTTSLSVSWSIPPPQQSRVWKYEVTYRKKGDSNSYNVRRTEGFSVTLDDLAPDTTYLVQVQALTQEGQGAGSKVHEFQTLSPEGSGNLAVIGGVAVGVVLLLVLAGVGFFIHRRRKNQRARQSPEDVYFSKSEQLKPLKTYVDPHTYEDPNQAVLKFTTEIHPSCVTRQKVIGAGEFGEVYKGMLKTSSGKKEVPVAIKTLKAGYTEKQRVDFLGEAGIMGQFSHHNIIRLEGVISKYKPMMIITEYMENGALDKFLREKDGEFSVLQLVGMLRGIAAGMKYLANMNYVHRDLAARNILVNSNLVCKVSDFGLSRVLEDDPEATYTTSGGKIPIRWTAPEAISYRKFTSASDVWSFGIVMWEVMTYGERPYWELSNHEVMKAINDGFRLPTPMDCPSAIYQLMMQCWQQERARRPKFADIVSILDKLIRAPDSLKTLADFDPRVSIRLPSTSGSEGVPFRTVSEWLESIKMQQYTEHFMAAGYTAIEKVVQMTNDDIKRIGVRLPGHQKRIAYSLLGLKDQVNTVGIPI
# Chain of Ephrin type-A receptor 4 (Homo sapiens) (P54764 whole entry): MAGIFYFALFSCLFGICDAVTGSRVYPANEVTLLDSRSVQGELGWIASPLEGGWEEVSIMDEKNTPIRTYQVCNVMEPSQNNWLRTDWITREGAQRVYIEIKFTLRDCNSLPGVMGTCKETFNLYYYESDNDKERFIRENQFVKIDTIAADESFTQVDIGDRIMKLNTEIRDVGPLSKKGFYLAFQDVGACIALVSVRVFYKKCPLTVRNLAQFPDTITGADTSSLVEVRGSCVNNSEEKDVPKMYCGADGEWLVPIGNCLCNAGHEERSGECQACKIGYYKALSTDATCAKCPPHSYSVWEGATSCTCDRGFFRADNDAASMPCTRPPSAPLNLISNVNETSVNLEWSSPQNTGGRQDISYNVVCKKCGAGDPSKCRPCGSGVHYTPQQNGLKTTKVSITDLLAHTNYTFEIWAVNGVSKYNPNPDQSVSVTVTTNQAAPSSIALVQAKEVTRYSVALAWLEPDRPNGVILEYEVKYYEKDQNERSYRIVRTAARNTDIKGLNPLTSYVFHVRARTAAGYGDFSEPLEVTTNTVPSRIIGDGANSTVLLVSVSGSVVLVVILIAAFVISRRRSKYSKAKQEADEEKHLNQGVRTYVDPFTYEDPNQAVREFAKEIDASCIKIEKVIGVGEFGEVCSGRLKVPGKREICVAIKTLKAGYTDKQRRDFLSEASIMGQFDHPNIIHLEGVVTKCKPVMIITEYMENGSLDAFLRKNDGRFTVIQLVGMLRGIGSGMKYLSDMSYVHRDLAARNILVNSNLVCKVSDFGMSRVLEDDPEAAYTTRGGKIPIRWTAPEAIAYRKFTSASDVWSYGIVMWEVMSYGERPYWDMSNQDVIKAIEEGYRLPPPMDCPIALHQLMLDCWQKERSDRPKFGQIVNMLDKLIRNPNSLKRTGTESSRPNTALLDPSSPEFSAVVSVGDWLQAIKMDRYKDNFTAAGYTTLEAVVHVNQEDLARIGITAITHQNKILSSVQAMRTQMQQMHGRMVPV
Compound,inhibition [1] [%],inhibition [2] [%],inhibition [3] [%],inhibition [4] [%],inhibition [5] [%],inhibition [6] [%],inhibition [7] [%],inhibition [8] [%],inhibition [9] [%],inhibition [10] [%]
CNC(=O)c1ncccc1Nc1nc(Nc2cc3c(cc2OC)CCCN3C(=O)CN(C)C)nc2[nH]ccc12,54.4,43.7,80.5,0.62,0.22,5.44,5.06,7.88,7.89,8.66
OCCCNc1nccc(-c2c(-c3ccc(F)cc3)nn3cc(C(F)(F)F)ccc23)n1,-0.33,-1.34,5.46,1.26,1.9,2.86,3.67,8.53,13.3,8.48
Fc1ccc(Nc2nccc(-c3c(-c4ccc(C(F)(F)F)cc4)nn4ncccc34)n2)cc1F,0.77,-1.9,0.06,2.87,0.53,2.83,3.84,5.7,1.99,8.38
CN(C)CCNC(=O)Nc1ccc(N(C)c2ccnc(Nc3ccc(CS(C)(=O)=O)cc3)n2)cc1,1.68,4.53,6.61,2.63,1.36,3.79,4.33,6.86,6.65,10.6
CCN1CCC(C(=O)Nc2n[nH]c3nnc(-c4cccc(F)c4F)cc23)CC1,0.18,0.75,-1.85,-3.74,-3.34,-0.58,-0.43,-1.7,-0.26,0.41
COc1ccc(-c2nn3ncccc3c2-c2ccnc(Nc3ccc(F)c(F)c3)n2)cc1,6.23,3.78,8.64,2.87,-0.08,3.49,6.3,8.99,16.4,7.75
COc1cc(N2CCN(C(C)C)CC2)ccc1Nc1nc(Nc2cccc3ncccc23)c2cc[nH]c2n1,10.3,1.03,35.2,-1.62,-2.47,0.15,3.49,0.21,0.38,5.06
COc1ccc(Nc2ncc(-c3ccccc3)o2)cc1OC,-1.98,-0.33,-0.29,0.89,2.73,-1.2,1.63,2.72,1.61,-1.69
c1ccc(-c2n[nH]cc2-c2ccnc(-c3ccc(OCCn4ccnc4)cc3)c2)nc1,0.85,-0.66,2.87,-2.85,-3.04,-1.82,0.58,0.18,0.69,-0.16
